This is a sample that favours compounds with a hit; in the whole collection about 7.5% have one here.
Luc counter – blocks Kinase-Glo luciferase, a counter-screen artifact; Q27757; AID 1379; Kinase-Glo luciferase, ATP luminescence, 8 min; Potency, µM (highest dose often 38.3 µM), without a hit: at the top dose activity change, negative = inhibition, most hits filed as inhibitors; 200,000 compounds, 0.28% hits; note: % is set by controls: 0 for no effect and ±100 for the full control effect; nearly all actives have a fitted effect of over 60% in size
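Substrate mix (final 50 mM imidazole pH 7.2, 50 mM KCl, 7 mM MgCl2, 10 uM ATP, 0.01% Tween 20, 0.05% BSA) plus pin-tool compound, then Kinase-Glo detection mix; 8 min ambient, luminescence read.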
NPC1 promoter act – activates the NPC1 promoter; Huh7 NPC1 promoter luciferase reporter, 24 h; Potency, µM (titrated, usually from 9.22 µM), inactives show top-dose activation, most hits filed as activators; 320,000 compounds, 2.4% hits; AID 485313; note: % of control where 0% means no effect; nearly all actives have a fitted effect of over 60% in size
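Luminescence read-out of NPC1 promoter-driven luciferase in stably transfected Huh7 cells; compounds delivered in DMSO and left 24 h at 37C, 5% CO2, qHTS titration format.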
FLuc modulator – firefly luciferase modulation, counter-screen for miR-21 project; 360,000 compounds, 6.9% hits; P08659; Potency, µM (series often up to 57.5 µM), for inactives: at the highest dose activity change, negative = inhibition, actives largely listed as inhibitors; purified FLuc, Km substrates, luminescence inhibition; AID 588342;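 note: plate controls were vehicle for no effect and reference inhibitor for full effect; nearly all actives have a fitted effect of over 55% in size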
Target sequence (P08659 whole entry, looked up): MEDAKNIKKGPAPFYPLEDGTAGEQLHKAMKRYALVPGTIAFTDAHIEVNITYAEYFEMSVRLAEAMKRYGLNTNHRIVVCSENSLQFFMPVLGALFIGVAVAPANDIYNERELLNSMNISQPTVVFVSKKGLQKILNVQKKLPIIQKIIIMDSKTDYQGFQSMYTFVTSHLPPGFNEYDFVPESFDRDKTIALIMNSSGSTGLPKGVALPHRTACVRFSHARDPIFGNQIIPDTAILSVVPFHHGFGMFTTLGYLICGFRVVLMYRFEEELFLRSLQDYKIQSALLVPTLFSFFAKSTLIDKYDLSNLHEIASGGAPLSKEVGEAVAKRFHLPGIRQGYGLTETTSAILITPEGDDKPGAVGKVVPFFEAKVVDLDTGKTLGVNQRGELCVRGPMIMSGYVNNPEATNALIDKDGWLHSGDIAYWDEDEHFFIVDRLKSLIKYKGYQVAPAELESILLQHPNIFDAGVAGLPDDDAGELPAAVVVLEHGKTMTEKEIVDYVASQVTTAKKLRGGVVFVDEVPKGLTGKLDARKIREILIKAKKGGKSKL
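Purified P. pyralis luciferase (10nM final) with 10uM D-luciferin and 10uM ATP (Km levels) in 50mM Tris acetate pH 7.5, 10mM Mg acetate, 0.01% Tween-20, 0.05% BSA; qHTS 6-point titration, ~60 µM downward; luminescence read.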
Rab9 prom act – activates the Rab9 promoter. Huh7 Rab9 promoter-luciferase reporter, luminescence, 24 h. Potency, µM (top dose mostly 9.22 µM), inactives show at the highest dose activation, negative = inhibition, actives largely listed as activators. 320,000 compounds, 2.8% hits. AID 485297; note: % of control where 0% means no effect; nearly all actives have a fitted effect of over 60% in size
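Quantitative HTS format; Huh7 Rab9-luciferase reporter cells (1500/well) receive compound 2 h post-plating, incubate 24 h at 37 °C, then get luciferase reagent for 10 min before luminescence reading.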
ELG1 genotoxic – genotoxicity induction in ELG1-luciferase HEK293T cells; HEK293T ELG1-luciferase reporter, luminescence, 16 h; Potency, µM (doses to about 46 µM), for the others: top-dose activity change, positive = activation, hits mostly activators; 330,000 compounds, 1.3% hits; note: % of control where 0% means no effect; nearly all actives have a fitted effect of over 60% in size
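Cells (2,000/well) expressing the ELG1-luciferase fusion are dosed by pin tool and kept 16 hr at 37 °C, 5% CO2. Signal comes from ONE-Glo luciferase reagent after 30 min at room temperature.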
SMN2 splice up – SMN2 splice variant enhancement. HEK293 SMN2-luciferase splicing reporter, luminescence, 30-36 h. Potency, µM (titrated, usually from 46.1 µM), without a hit: top-dose activity change, positive = activation, most hits filed as activators. 210,000 compounds, 2.8% hits. AID 1458; note: % of control where 0% means no effect; nearly all actives have a fitted effect of over 55% in size
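qHTS luciferase splicing reporter: luminescence rises when SMN2 exon 7 is included in transfected HEK293 cells. Compound exposure lasted 30-36 h at 37C, with 4.5 mM final sodium butyrate as control, followed by a ONE-Glo read.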
* hit, by the source's call; ? = inconclusive; · = no result given; ! = not confirmed by another sample; [ ] = dose if it differs, or a comment. Calls come from the whole dose curve; as a rule, active = well fitted curve in the direction sought with a large enough effect; inconclusive = small, poorly fitted or top-dose-only effect, or another doubt; inactive = no such curve, though single readings can be large; an effect the other way counts as inactive or inconclusive. Potency is the fitted concentration of half-maximal effect.

SMILES | Luc counter | NPC1 promoter act | FLuc modulator | Rab9 prom act | ELG1 genotoxic | SMN2 splice up
C/C(=N\NC(=O)Cn1ccc(C(F)(F)F)n1)c1ccc2c(c1)OCO2 | 0% | -2% | -7% | 11% | -3% | -7%
Cc1ccc(/C=C/C(=O)Nc2ncc(C)s2)o1 | -1% | 3.5µM* | 1.9µM* | 2.8µM* | ? | 3.2µM*
COc1ccccc1-c1nc(-c2ccc(Br)o2)no1 | ? | 3.5µM* | 1.9µM* | 0.89µM* | ? | ?
COc1ccc(CNC(=O)C(C)N2C(=O)COc3ccc(C)cc32)c(OC)c1 (configuration not stated) | · | 0% | -2% | 1% | -4% | ·
O=C(Nc1ccc2ccccc2n1)c1ccccc1Br | · | ? | 3.4µM* | 3.5µM* | ? | ·
CCOC(=O)N1CCc2c(sc(NCc3ccc(OC)c(OC)c3OC)c2C(=O)Nc2ccc(OC)cc2OC)C1 | · | · | 15µM* | · | · | ·
O=C(NNC(=O)c1ccco1)c1cccc(Br)c1 | · | -4% | -2% | -18% | -15% | ·
CC(C)c1ccc(NC(=O)c2cnc3sc(N4CCOCC4)nn3c2=O)cc1 | · | · | 1.9µM* | · | · | ·
O=C(CS(=O)(=O)c1ccccc1)c1cc2cc(F)ccc2oc1=O | · | 12% | 1.9µM* | -1% | 3% | ·
Cn1ccc2cc(S(=O)(=O)N3CCCN(C(=O)Nc4ccc(Br)cc4)CC3)ccc21 | · | · | -11% | · | · | ·
CC1CCCN(CCOc2ccc3ccccc3c2Br)C1 (configuration not stated) | 3% | 14% | 27µM* | 22% | 14% | -11%
NC(=O)c1ccc(NC(=O)CSc2nnc(-c3ccc4c(c3)OCO4)o2)cc1 | · | 11% | -2% | 20% | 6% | ·
Cc1cc(NC2CCCC2)n2ncc(-c3ccccc3)c2n1 | · | ? | 0.21µM* | ? | 0.16µM* | ·
CC(C)C(=O)Nc1cccc(C(=O)Nc2nnc(C(C)C)s2)c1 | 0% | 2.8µM* | ? | 1.4µM* | ? | 11µM*
CCOC(=O)c1c(C)[nH]c(C)c1S(=O)(=O)N1CCCC(C(=O)Nc2ccc(F)cc2F)C1 (configuration not stated) | · | · | -3% | · | · | ·
CN(c1cccc(Cl)c1)S(=O)(=O)c1cccc(C(=O)Nc2nc3ccccc3[nH]2)c1 | -1% | 1% | -17% | -4% | -15% | -96%
CC(C)(C)c1ccc(C(=O)CSc2n[nH]c(=O)[nH]c2=O)cc1 | -5% | 4% | 12µM* | 7% | 8% | -26%
CCCCC(=O)Nc1ccc(NC(=O)c2ccc(C)c([N+](=O)[O-])c2)cc1OC | 4% | 1% | 2% | 3% | -4% | 1%
COc1c(O)ccc(/C=N\NC(=O)c2ccc3c(c2)OCO3)c1[N+](=O)[O-] | · | 4% | 15µM* | 0% | 13% | ·
CC(C)(C)c1ccc(NC(=O)c2ccccc2)c([N+](=O)[O-])c1 | -6% | 0.45µM* | 4.3µM* | 0.5µM* | -10% | 8%
O=C(CSc1nnnn1-c1ccccc1)N1N=CCC1c1ccccc1 (configuration not stated) | 0% | 4% | 15µM* | 14% | 2% | 19%
S=C(Nc1cccc(Cl)c1Cl)Nn1cnnc1 | 0% | -2% | -19% | -3% | 0% | 14%
O=C(c1ccco1)N1CCc2ccccc21 | -17% | ? | ? | ? | ? | 73%
CC(=O)Oc1ccc(/C=C2/CCc3ccccc3C2=O)cc1 | · | -4% | 0.6µM* | 15% | ? | ·
COC(=O)c1c(NC(=O)c2cccs2)sc2c1CCC(C)C2 (configuration not stated) | 1% | ? | 11µM* | ? | 15% | 15%
SMILES | Luc counter | NPC1 promoter act | FLuc modulator | Rab9 prom act | ELG1 genotoxic | SMN2 splice up
O=C1CCCC(O)=C1C=Nc1ccc(O)cc1 | 1% | 6% | -13% | 2% | 2% | -19%
O=C(Nc1ccc2c(c1)OCO2)Nc1ccc2c(c1)OCO2 | -4% | 1.4µM* | ? | 1.8µM* | ? | 7.9µM*
O=Cc1ccc(OCC(=O)NCC2CCCO2)cc1 (configuration not stated) | · | -2% | 0% | -1% | 2% | ·
c1csc(CNc2ccc3c(c2)OCCO3)c1 | 2% | 9% | 27µM* | 14% | 8.2µM* | -11%
COc1cc([N+](=O)[O-])ccc1NC(=O)NCc1ccco1 | -2% | -1% | ? | -1% | 1% | -5%
Cc1cc(C(F)F)n2nc(C(=O)Nc3sc4c(c3C#N)CCC4)nc2n1 | 3% | 1% | -2% | -5% | 1% | -3%
O=C(/C=C/c1ccco1)Nc1nnc(-c2ccco2)s1 | 2% | 0% | 0% | 20% | 5% | ·
COc1ccccc1CNC(=O)CSC1=Nc2ccccc2N=C(c2ccc(F)cc2)C1 | · | · | -19% | · | · | ·
Cc1ccc(-n2nnc(-c3ccnc4ccccc34)n2)cc1 | · | 3.2µM* | 1.9µM* | 4.5µM* | 13µM* | ·
CS/C(N)=N/N=C/c1c(O)ccc2ccccc12 | · | -1% | 3µM* | ? | ? | ·
O=C(Nc1ccccn1)c1ccc(COc2ccccc2Cl)o1 | -4% | 0% | 17µM* | 26% | ? | 14%
CC(Oc1ccc2cc(-c3ccccc3)c(=O)oc2c1)C(=O)NCC1CCC(C(=O)O)CC1 (configuration not stated) | · | 1% | 21µM* | -4% | 5% | ·
COC(=O)c1cc2c(s1)-c1ccc(OC)cc1CC2 | · | 15% | 9.5µM* | ? | ? | ·
N/C(=N\OC(=O)c1cc(-c2ccccc2)nc2ccccc12)c1cccnc1 | -18% | -3% | ? | 1% | -9% | -33%
Cc1ccc(/C=N/n2c(C)nc3ccccc3c2=O)s1 | 3% | ? | ? | 3.5µM* | 14% | ?
Cc1nnc(SCC(=O)O)s1 | 0% | 0% | -2% | -6% | 0% | 0%
CCOC(=O)c1ccc(OCC(=O)c2ccc(O)cc2O)cc1 | -11% | 21% | 6.7µM* | 22% | ? | -2%
COc1ccc(/C=N/NC(=O)c2cc3c(ccc4ccccc43)o2)cc1OC | · | -3% | 11µM* | -3% | -4% | ·
Cc1cc(N2CCOCC2)nc2ccc(NC(=O)C3CCC(C)CC3)cc12 (configuration not stated) | -1% | -7% | 1% | 5% | -2% | -16%
CCOC(=O)CC(=O)CSc1nnc2sc3ccccc3n12 | -2% | 3% | ? | 3% | 4% | -10%
Clc1ccc(CCNc2nc3ccccc3s2)cc1 | -2% | -1% | ? | 3% | 3% | -2%

Bioassay records deposited in PubChem by National Center for Advancing Translational Sciences (NCATS).
